# Data reported in the supplement of paper PMC12282887.
# ± gives the standard deviation of the averaged measurements.
# Experiments:
# Assay in all cases: promoter activity interaction Z-score (Lux/OD deviation from empty-vector control); higher = stronger promoter induction by the compound
# [1] = tested on: E. coli BW25113 acrABp lux reporter
# Summary of the method: (§1)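 E. coli BW25113 (wild type or marA, soxS or rob deletion) carrying low-copy luxCDABE promoter reporters grew in 40 µl LB Lennox in 384-well plates at 37°C. Each compound was tested at four 1:2 dilutions in biological duplicates. OD600 and luminescence were read every 30 min for 12 h. Areas were taken over 0–8 h (wild type) or 1–9 h (mutants), and wells below 10% of median growth area were removed. The score is the Z-transformed residual of growth-normalised luminescence fitted against the empty-vector control.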
# [2] = tested on: E. coli BW25113 micFp lux reporter
# Summary of the method: as §1
# [3] = tested on: E. coli BW25113 ompFp lux reporter
# Summary of the method: as §1
# [4] = tested on: E. coli BW25113 robp lux reporter
# Summary of the method: as §1
# [5] = tested on: E. coli BW25113 soxSp lux reporter
# Summary of the method: as §1
# [6] = tested on: E. coli BW25113 tolCp lux reporter
# Summary of the method: as §1
# [7] = 0.063 µg/ml, genetic background: wild type
# [8] = 0.063 µg/ml, genetic background: ΔmarA
# [9] = 0.063 µg/ml, genetic background: Δrob
# [10] = 0.063 µg/ml, genetic background: ΔsoxS
# [11] = 0.13 µg/ml, genetic background: wild type
# [12] = 0.13 µg/ml, genetic background: ΔmarA
# [13] = 0.13 µg/ml, genetic background: Δrob
# [14] = 0.13 µg/ml, genetic background: ΔsoxS
# [15] = 0.25 µg/ml, genetic background: wild type
# [16] = 0.25 µg/ml, genetic background: ΔmarA
# [17] = 0.25 µg/ml, genetic background: Δrob
# [18] = 0.25 µg/ml, genetic background: ΔsoxS
# [19] = 0.51 µg/ml, genetic background: wild type
# [20] = 0.51 µg/ml, genetic background: ΔmarA
# [21] = 0.51 µg/ml, genetic background: Δrob
# [22] = 0.51 µg/ml, genetic background: ΔsoxS
smiles,measurement,setting,value
N=C(NCCCCCCNC(=N)NC(=N)Nc1ccc(Cl)cc1)NC(=N)Nc1ccc(Cl)cc1 [Chlorhexidine],promoter activity interaction Z-score,[1]; [7],0.528 ± 0.15
same,promoter activity interaction Z-score,[1]; [8],0.456 ± 1.1
same,promoter activity interaction Z-score,[1]; [9],-0.0468 ± 0.34
same,promoter activity interaction Z-score,[1]; [10],-0.413 ± 0.67
same,promoter activity interaction Z-score,[1]; [11],0.229 ± 0.18
same,promoter activity interaction Z-score,[1]; [12],-0.312 ± 0.48
same,promoter activity interaction Z-score,[1]; [13],-0.0734 ± 0.14
same,promoter activity interaction Z-score,[1]; [14],0.339 ± 0.46
same,promoter activity interaction Z-score,[1]; [15],0.27 ± 0.26
same,promoter activity interaction Z-score,[1]; [16],-0.147 ± 0.57
same,promoter activity interaction Z-score,[1]; [17],0.135 ± 0.15
same,promoter activity interaction Z-score,[1]; [18],0.108 ± 0.19
same,promoter activity interaction Z-score,[1]; [19],-0.0541 ± 0.33
same,promoter activity interaction Z-score,[1]; [20],0.0169 ± 0.15
same,promoter activity interaction Z-score,[1]; [21],0.0299 ± 0.11
same,promoter activity interaction Z-score,[1]; [22],0.236 ± 0.23
same,promoter activity interaction Z-score,[2]; [7],-0.138 ± 0.035
same,promoter activity interaction Z-score,[2]; [8],0.119 ± 0.018
same,promoter activity interaction Z-score,[2]; [9],-0.0387 ± 0.0014
same,promoter activity interaction Z-score,[2]; [10],-0.423 ± 0.21
same,promoter activity interaction Z-score,[2]; [11],-0.207 ± 0.061
same,promoter activity interaction Z-score,[2]; [12],-0.0564 ± 0.12
same,promoter activity interaction Z-score,[2]; [13],-0.0382 ± 0.027
same,promoter activity interaction Z-score,[2]; [14],-0.0137 ± 0.079
same,promoter activity interaction Z-score,[2]; [15],0.112 ± 0.098
same,promoter activity interaction Z-score,[2]; [16],-0.0647 ± 0.035
same,promoter activity interaction Z-score,[2]; [17],-0.172 ± 0.038
same,promoter activity interaction Z-score,[2]; [18],-0.0807 ± 0.32
same,promoter activity interaction Z-score,[2]; [19],-0.4228 ± 0.0029
same,promoter activity interaction Z-score,[2]; [20],-0.153 ± 0.15
same,promoter activity interaction Z-score,[2]; [21],-0.204 ± 0.03
same,promoter activity interaction Z-score,[2]; [22],0.196 ± 0.032
same,promoter activity interaction Z-score,[3]; [7],0.348 ± 0.12
same,promoter activity interaction Z-score,[3]; [8],0.307 ± 0.032
same,promoter activity interaction Z-score,[3]; [9],0.502 ± 0.096
same,promoter activity interaction Z-score,[3]; [10],0.129 ± 0.63
same,promoter activity interaction Z-score,[3]; [11],0.528 ± 0.026
same,promoter activity interaction Z-score,[3]; [12],-0.185 ± 0.099
same,promoter activity interaction Z-score,[3]; [13],0.2991 ± 0.00077
same,promoter activity interaction Z-score,[3]; [14],0.714 ± 0.18
same,promoter activity interaction Z-score,[3]; [15],0.176 ± 0.12
same,promoter activity interaction Z-score,[3]; [16],0.161 ± 0.18
same,promoter activity interaction Z-score,[3]; [17],0.332 ± 0.15
same,promoter activity interaction Z-score,[3]; [18],0.376 ± 0.19
same,promoter activity interaction Z-score,[3]; [19],0.552 ± 0.14
same,promoter activity interaction Z-score,[3]; [20],0.909 ± 0.66
same,promoter activity interaction Z-score,[3]; [21],0.866 ± 0.037
same,promoter activity interaction Z-score,[3]; [22],1.02 ± 0.32
same,promoter activity interaction Z-score,[4]; [7],0.375 ± 0.078
same,promoter activity interaction Z-score,[4]; [8],0.214 ± 0.35
same,promoter activity interaction Z-score,[4]; [9],0.423 ± 0.27
same,promoter activity interaction Z-score,[4]; [10],0.406 ± 0.057
same,promoter activity interaction Z-score,[4]; [11],0.674 ± 0.55
same,promoter activity interaction Z-score,[4]; [12],-0.0996 ± 0.54
same,promoter activity interaction Z-score,[4]; [13],0.374 ± 0.39
same,promoter activity interaction Z-score,[4]; [14],0.814 ± 0.61
same,promoter activity interaction Z-score,[4]; [15],0.416 ± 0.24
same,promoter activity interaction Z-score,[4]; [16],-0.53 ± 0.44
same,promoter activity interaction Z-score,[4]; [17],0.48 ± 0.31
same,promoter activity interaction Z-score,[4]; [18],0.422 ± 0.89
same,promoter activity interaction Z-score,[4]; [19],-0.214 ± 0.33
same,promoter activity interaction Z-score,[4]; [20],0.504 ± 0.37
same,promoter activity interaction Z-score,[4]; [21],0.258 ± 0.6
same,promoter activity interaction Z-score,[4]; [22],0.18 ± 0.19
same,promoter activity interaction Z-score,[5]; [7],-0.0504 ± 0.14
same,promoter activity interaction Z-score,[5]; [8],0.0857 ± 0.028
same,promoter activity interaction Z-score,[5]; [9],0.21 ± 0.1
same,promoter activity interaction Z-score,[5]; [10],0.0523 ± 0.26
same,promoter activity interaction Z-score,[5]; [11],0.0248 ± 0.062
same,promoter activity interaction Z-score,[5]; [12],0.0401 ± 0.18
same,promoter activity interaction Z-score,[5]; [13],-0.0238 ± 0.042
same,promoter activity interaction Z-score,[5]; [14],0.276 ± 0.16
same,promoter activity interaction Z-score,[5]; [15],0.0242 ± 0.039
same,promoter activity interaction Z-score,[5]; [16],0.138 ± 0.13
same,promoter activity interaction Z-score,[5]; [17],0.236 ± 0.22
same,promoter activity interaction Z-score,[5]; [18],0.165 ± 0.005
same,promoter activity interaction Z-score,[5]; [19],-0.166 ± 0.08
same,promoter activity interaction Z-score,[5]; [20],0.198 ± 0.063
same,promoter activity interaction Z-score,[5]; [21],-0.014 ± 0.063
same,promoter activity interaction Z-score,[5]; [22],-0.0376 ± 0.072
same,promoter activity interaction Z-score,[6]; [7],0.313 ± 0.44
same,promoter activity interaction Z-score,[6]; [8],0.0546 ± 1.2
same,promoter activity interaction Z-score,[6]; [9],0.212 ± 0.98
same,promoter activity interaction Z-score,[6]; [10],0.135 ± 0.81
same,promoter activity interaction Z-score,[6]; [11],0.112 ± 0.076
same,promoter activity interaction Z-score,[6]; [12],-0.214 ± 1.4
same,promoter activity interaction Z-score,[6]; [13],-0.155 ± 0.64
same,promoter activity interaction Z-score,[6]; [14],0.18 ± 2
same,promoter activity interaction Z-score,[6]; [15],-0.564 ± 0.81
same,promoter activity interaction Z-score,[6]; [16],-0.365 ± 0.86
same,promoter activity interaction Z-score,[6]; [17],0.568 ± 0.35
same,promoter activity interaction Z-score,[6]; [18],0.574 ± 0.065
same,promoter activity interaction Z-score,[6]; [19],-0.539 ± 0.4
same,promoter activity interaction Z-score,[6]; [20],0.431 ± 0.064
same,promoter activity interaction Z-score,[6]; [21],-0.613 ± 0.62
same,promoter activity interaction Z-score,[6]; [22],0.378 ± 0.96
